# About 83,000 compounds went through this panel and 20% of them were active in at least one assay; those are over-represented in the sample as a whole.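 Results are percent growth after 48 hours of single-concentration exposure. 100 means growth as in untreated cells, lower positive values show inhibition; negative values down to -100 show cell death.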 Unmarked numbers belong to inactive results. The source made the active and inactive calls. Rule for the calls: active = growth percent below 10; inactive = the rest.
# What was measured:
# Assay in all cases: NCI-60 one-dose screen, 48 h (100 = growth as untreated, 0 = no growth, -100 = all killed)
# Conditions in all cases: 10 µM
# [1] = tested on: DU-145 prostate
# [2] = tested on: K-562 leukemia
# [3] = tested on: MALME-3M melanoma
# [4] = tested on: MDA-MB-231 breast
# [5] = tested on: RXF 393 renal
# [6] = tested on: SF-268 CNS
# [7] = tested on: SF-295 CNS
# [8] = tested on: SF-539 CNS
# [9] = tested on: UACC-257 melanoma
# [10] = tested on: M14 melanoma
# [11] = tested on: HCT-15 colon
# [12] = tested on: HT29 colon
# [13] = tested on: SNB-75 CNS
# [14] = tested on: SNB-19 CNS
# [15] = tested on: U251 CNS
# [16] = tested on: PC-3 prostate
# [17] = tested on: SK-MEL-5 melanoma
# [18] = tested on: UACC-62 melanoma
# [19] = tested on: LOX IMVI melanoma
# [20] = tested on: SK-MEL-28 melanoma
SMILES,growth [1],growth [2],growth [3],growth [4],growth [5],growth [6],growth [7],growth [8],growth [9],growth [10],growth [11] [%],growth [12],growth [13],growth [14] [%],growth [15],growth [16],growth [17],growth [18],growth [19],growth [20]
O=S(=O)(O)c1ccc(Cl)cc1,101%,99.7%,98.2%,107%,123%,95.1%,109%,102%,99.2%,99.7%,100,93.6%,100%,102,101%,96.5%,98.3%,99.8%,96.3%,113%
CS(=O)(=O)c1nccc(-c2c(-c3cccc(OCc4ccccc4)c3)nc3sccn23)n1,-59.6% (active),47.1%,58.7%,61.4%,90.7%,97%,101%,90%,27.8%,72.3%,49.4,77.9%,97.5%,88.6,89.1%,66.2%,0.137% (active),62.4%,28.6%,77.1%
Cc1ccc2nc(Cl)c(-c3nc4ccccc4o3)cc2c1,103%,80.7%,86.9%,91.4%,102%,87.9%,105%,99.2%,108%,106%,79.4,102%,90.2%,93.2,102%,79.8%,88.7%,94.9%,82.8%,104%
COc1ccc(-c2cc(-c3ccccc3)nc(SCCCC(=O)NO)n2)cc1,1.16% (active),6.74% (active),-9.2% (active),-0.784% (active),-40.8% (active),-18.8% (active),-39.6% (active),0.299% (active),-3.3% (active),-21.8% (active),10.8,5.87% (active),-20.1% (active),10.6,-24.5% (active),9.65% (active),-57.8% (active),-65.9% (active),-65.4% (active),19.2%
COc1cc2c(Nc3ccc(-c4ccc(N)cc4)cc3)ncnc2c(OC)c1OC,34.9%,11%,36.5%,56.9%,103%,52.6%,-33.2% (active),17.5%,43.8%,13.8%,28.8,46.2%,82.8%,51.1,42.6%,47.3%,-25.1% (active),7.02% (active),31.1%,75.6%
CC(=O)C1CCC2C3CC=C4CC(SC(=N)N)CCC4(C)C3CCC12C (stereo not given),75.5%,-5.34% (active),-6.9% (active),46.6%,25.6%,72%,51.1%,65.5%,13.6%,18.3%,16.3,11%,55.4%,64.2,30.5%,33%,15.6%,64.4%,-56% (active),61.5%
COc1cc(-c2nn(-c3cccc(NC(=O)CCN4CCN(Cc5ccccc5)CC4)c3)cc2-c2ccncc2)ccc1Cl,7.55% (active),-43.1% (active),-60.7% (active),-14.7% (active),-50.6% (active),19.1%,-46.5% (active),-74.3% (active),-58.2% (active),-61.3% (active),11.8,-20.2% (active),-10.3% (active),39.9,6.53% (active),7.06% (active),-95.3% (active),10.7%,-88.6% (active),-85.4% (active)
CC(C)(C)OC(=O)N1CCc2c(sc3ncnc(N/N=C/c4ccccc4Br)c23)C1,91.9%,15.9%,90.4%,81.3%,81.8%,87.8%,89.5%,80.6%,82.6%,83.3%,25.5,77.2%,74.5%,93.1,74.9%,48.1%,66.6%,60.1%,55.5%,81.9%
COc1ccc(/C=C2\CCCC3=C2NC(N)=NC3c2ccc(OC)cc2)cc1 (stereo not given),109%,107%,99.6%,96.9%,99.3%,109%,104%,107%,91.2%,106%,92.9,93.2%,87.4%,92.1,90.6%,86.7%,56.2%,68%,73.6%,98.5%
CCC(CC)n1c(C)cc(=O)n1C(CC)CC,113%,105%,142%,109%,111%,100%,100%,96.7%,106%,110%,106,111%,95.3%,96,105%,104%,98.4%,101%,102%,107%
CCOC(=O)N/N=C/c1ccc(OC)c(OC)c1,118%,99.9%,132%,106%,101%,127%,101%,112%,106%,113%,110,104%,106%,104,100%,104%,101%,98.7%,102%,107%
Clc1ccc(C2=NN=C3C(Cc4ccccc4)=Nc4ccccc4N3C2)cc1,70.1%,30.1%,95.5%,68.9%,82.1%,66.7%,86.3%,105%,104%,75.8%,68.6,84.6%,98.5%,93.3,62.1%,65.1%,80.3%,79.6%,65.2%,83.4%
CC(=O)Oc1cc(OC(C)=O)c2ccccc2c1OC(C)=O,67%,70.5%,67.3%,67.7%,93.1%,87.9%,103%,100%,81.4%,84.1%,81.3,92.9%,85.7%,93.8,94%,62.6%,60.9%,89.9%,48.3%,99.5%
O=C(CCl)Oc1ccc(OC(=O)CCl)cc1,88.6%,93.6%,88.4%,81.1%,109%,93.8%,108%,72.8%,89.1%,85.9%,94.1,99.9%,75.3%,104,101%,89.4%,82.2%,85%,89.3%,104%
COc1cc(-c2nn(-c3cccc(NC(=O)CCN4CCN(c5ccccc5)CC4)c3)cc2-c2ccncc2)ccc1Cl,30.8%,11.3%,38%,7.1% (active),-0.267% (active),30%,13.4%,30.2%,29.1%,10.8%,20.8,4.96% (active),36.8%,35.9,17.2%,22%,22%,26.6%,6.98% (active),28.9%

# From PubChem BioAssay (NCI)
